Only some compounds are listed: those with a hit (about 2.3% of all), similar ones and a draw of the others.
CHRM1 antagonist – human M1 muscarinic receptor antagonists, primary screen, CHO-K1 cells, Fluo-8 calcium fluorescence, 1536-well. Muscarinic acetylcholine receptor M1 (Homo sapiens), P11229. CHO-K1 hM1, ACh EC80 antagonist. inhibition, % at 3 µM. 360,000 compounds, 1.3% hits;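 active means percent inhibition above its own plate's cutoff, namely the mean of that plate's compound wells plus 3 SD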;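 further: peak over basal fluorescence ratio during 140 s after agonist addition; 0% = ACh EC80 plus DMSO and 100% = DMSO alone without agonist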
Target sequence (P11229 whole entry, looked up): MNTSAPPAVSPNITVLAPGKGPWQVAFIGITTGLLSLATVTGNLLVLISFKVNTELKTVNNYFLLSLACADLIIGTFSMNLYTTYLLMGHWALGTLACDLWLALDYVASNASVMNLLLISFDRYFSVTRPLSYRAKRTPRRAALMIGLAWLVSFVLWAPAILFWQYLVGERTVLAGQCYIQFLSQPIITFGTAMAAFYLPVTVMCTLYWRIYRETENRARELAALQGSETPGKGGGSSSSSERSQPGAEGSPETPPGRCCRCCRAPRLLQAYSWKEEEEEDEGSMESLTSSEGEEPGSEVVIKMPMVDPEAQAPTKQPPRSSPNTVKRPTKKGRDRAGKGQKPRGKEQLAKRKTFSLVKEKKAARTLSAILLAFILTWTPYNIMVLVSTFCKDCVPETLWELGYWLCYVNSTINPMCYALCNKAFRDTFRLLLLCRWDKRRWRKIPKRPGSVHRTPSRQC
CHO-K1 Ca antag – M1 antagonist counterscreen hit in parental CHO-K1 cells | ATP-induced calcium, Fluo-8 fluorescence | 360,000 compounds, 0.6% hits | inhibition, % at 3 µM;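 active means inhibition above a per-plate cutoff, the plate's mean sample inhibition plus 3 SD, cut at about 24% in these data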;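 further: 0% = DMSO plus EC80 ATP and 100% = DMSO alone without ATP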
M1 PAM parental – nonselective calcium activators in parental CHO-K1 cells, primary screen, counter-screen for M1 PAM project, cell-based, Fluo-8 calcium fluorescence, full deck, 1536-well; ATP EC20; 0% at ATP EC20, 100% at ATP max; activation, % at 3 µM; 360,000 compounds, 0.02% hits; AID 602247, 2012;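 active means activation above the run cutoff, the mean activation of all test compounds plus 3 SD, cut at about 40% in these data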;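 further: peak over basal fluorescence ratio in a 140 s read after ATP addition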
M1 ag parental – counter-screen for M1 agonists: effect in parental CHO-K1 cells. Fluo-8 calcium fluorescence; scaled to maximal ATP response, vehicle zero. activation, % at 3 µM. 360,000 compounds, 0.48% hits. AID 602248, 2012; in the data active means activation above about 15%;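 further: untransfected CHO-K1 host cells lacking M1 receptor as counterscreen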
M1 ag – human M1 muscarinic receptor agonists, primary screen, Fluo-8 calcium fluorescence, CHO-K1 cells, HTS; CHO-K1 hM1, agonist mode; 0% DMSO, 100% acetylcholine EC100; 360,000 compounds, 0.33% hits; Muscarinic acetylcholine receptor M1 (Homo sapiens), P11229; activation, % at 3 µM;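 active means activation above the run's mean compound activation plus 3 SD, cut at about 16% in these data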;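 further: peak over basal fluorescence ratio within a 140 s kinetic read after compound addition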
CHRM1 PAM – human M1 muscarinic receptor positive allosteric modulators, primary screen, CHO-K1 cells, Fluo-8 calcium fluorescence, 1536-well | 360,000 compounds, 0.088% hits | CHO-K1 hM1, ACh EC20; 0% = ACh EC20, 100% = maximal ACh | Muscarinic acetylcholine receptor M1 (Homo sapiens), P11229 | AID 588819, 2011 | activation, % at 3 µM; in the data active means activation above about 19%, passing the limit was not always enough
The depositor's hits bear a star; x = no result shown.

SMILES | CHRM1 antagonist | CHO-K1 Ca antag | M1 PAM parental | M1 ag parental | M1 ag | CHRM1 PAM
C=CCNC(=S)NNC(=O)c1cccn(Cc2ccc(Cl)cc2)c1=O | -4 | 9 | 0 | 0 | -6 | 14
Cn1c(N)c(S(=O)(=O)N2CCN(c3ccccc3Cl)CC2)c(=O)n(C)c1=O | -9 | -8 | 16 | 2 | -2 | 5
COc1cc(CN2CCC(n3nccc3NC(=O)c3ccc4c(c3)OCO4)CC2)ccc1O | -13 | -8 | 7 | 0 | -1 | 13
CCOC(=O)C1CCCN(CCc2ccccc2)C1 (stereo not drawn) | 49* | -5 | 6 | 1 | 18* | -12
COc1ccc(N2CCN(c3oc(-c4ccc(OC)c(OC)c4)nc3C#N)CC2)cc1 | -10 | -6 | 16 | 2 | -1 | 8
COc1ccc(OCC(O)CN2CC(C)OC(C)C2)cc1 (stereo not drawn) | -3 | -4 | 11 | 1 | -5 | 2
COc1cccc(N=Nc2ccc(O)c3ncccc23)c1 | 40* | 35* | -6 | 41* | 24* | -28
CCN(CC)S(=O)(=O)c1cccc(NC(=O)CNc2cccc(S(=O)(=O)N3CCCC3)c2)c1 | 42* | 32* | -17 | 6 | -1 | -11
CC(C)CN(C(=O)COC(=O)CSc1ccc(Br)cc1)C1CCS(=O)(=O)C1 (stereo not drawn) | 2 | 5 | -23 | 1 | -2 | 1
CCOC(=O)C1=NN(c2ccc(C)cc2)CC1C(=O)OC (stereo not drawn) | -2 | -7 | 26 | 3 | -6 | 10
COc1ccc(OC)c(CN2C(=O)c3ccccc3C2c2nnnn2Cc2ccccc2)c1 (stereo not drawn) | x | 5 | -5 | 1 | x | x
C[C@@]12C(=O)Nc3cc(F)ccc3C(=O)N1[C@H]1c3ccccc3OC[C@@H]1[C@@H]2c1ccccc1 | 75* | -21 | 17 | 1 | -5 | -33
Cc1cc(C(=O)COC(=O)c2n[nH]c3ccccc23)c(C)n1C | -13 | -10 | 27 | 2 | -2 | 9
Cc1cc(C(=O)COC(=O)C2=COCCO2)c(C)n1-c1ccc2c(c1)OCO2 | -4 | -14 | 25 | 3 | -2 | -1
CCOC(=O)C1CCCN(c2cc(=O)n(C3CCCCC3)c(=O)[nH]2)C1 (stereo not drawn) | 6 | 3 | 9 | 1 | 31* | 1
Clc1ccc2c(NCc3ccccc3)ccnc2c1 | -1 | 5 | -1 | 17* | -5 | -9
COc1ccc(C(=O)Nc2nc3ccccc3s2)c(OC)c1 | -7 | 1 | -5 | 1 | -6 | -2
CC1CCN(CCCCOc2ccc(C(=O)c3ccccc3)cc2)CC1 | 55* | -5 | 11 | 1 | -3 | -24
CN1CCN(C(=O)/C(=C/c2ccc(F)cc2)NC(=O)c2ccccc2)CC1 | 0 | 13 | -17 | 0 | -7 | 1
CCOC(=O)C1CCCN(C(=O)CSc2ccc(Br)cc2)C1 (stereo not drawn) | 5 | 18 | -10 | 0 | -7 | -1
O=C1C2CCCCC2C(=O)N1c1ccc(NC2CCN(Cc3ccccc3)CC2)c([N+](=O)[O-])c1 (stereo not drawn) | 48* | -6 | 9 | 0 | -8 | -26
COc1ccc(CCNC(=O)C2CC2)cc1 | -8 | 28* | -22 | 0 | 1 | 7
CCn1c(=O)c2ccccc2n(Cc2ccccc2C)c1=O | -20 | -8 | 7 | 0 | -1 | 15
Cc1cc([N+](=O)[O-])nn1CC(=O)Nc1cc(F)ccc1F | -5 | 0 | -3 | 16* | -5 | 4
CCC1CCCCN1CCCNC(=O)CNC(=O)c1nn(-c2ccc(OC)c(Cl)c2)c(=O)c2ccccc12 (stereo not drawn) | 49* | -2 | 15 | 0 | -13 | -30
SMILES | CHRM1 antagonist | CHO-K1 Ca antag | M1 PAM parental | M1 ag parental | M1 ag | CHRM1 PAM
O=S(=O)([O-])CCC[N+]1(CC#Cc2ccccc2)CCCCC1 | -3 | -13 | 16 | 1 | -3 | 2
Cc1cccc(OCC(=O)NCC(C)(C)N2CCOCC2)c1 | -9 | -12 | 4 | 0 | -7 | 7
CC(=O)NC1C(=O)N=C(SC(C)C(=O)Nc2cccc(Cl)c2)NC1=O (stereo not drawn) | -1 | 6 | 12 | 15* | -4 | 7
CCc1ccc2c(c1)C(c1ccc([N+](=O)[O-])cc1)=NNC(c1ccc(C)cc1)=N2 | 3 | 11 | 16 | 18* | -8 | -1
CC1CCCC(NC(=O)COC(=O)/C=C/c2ccc(S(=O)(=O)N3CCOCC3)cc2)C1C (stereo not drawn) | -16 | 3 | 3 | 19* | -1 | 7
COc1cccc(S(=O)(=O)Nc2cccc(C(=O)N3CCOCC3)c2)c1 | 54* | -6 | 16 | 1 | -7 | -21
CC(=O)c1cccc(OCc2cc(C(=O)N(C)Cc3cnccn3)no2)c1 | 4 | -17 | 28 | 2 | -3 | 2
Cc1noc(C)c1S(=O)(=O)Nc1ccc2c(c1)C(=O)N([C@H](C)CO)C[C@@H](C)[C@@H](CN(C)Cc1ccc3c(c1)OCO3)O2 | 0 | -8 | 9 | 0 | -10 | 0
Cc1ccc(NC(N)=S)cc1C | -2 | 8 | 12 | 0 | -4 | 7
Cc1ccc(NC(=O)C2(C)CCCN2C)cc1C (stereo not drawn) | -5 | 3 | 3 | 0 | -6 | 5
Cc1cccc(NC(=S)NCc2ccco2)n1 | -8 | 2 | 11 | 17* | 5 | 11
Fc1ccc(NC(=S)NCCc2ccc(Cl)cc2)cc1 | 10 | 5 | 11 | 7 | -1 | -8
O=C(CN(C1CCCCC1)S(=O)(=O)c1ccc(Cl)cc1)N1CCOCC1 | 16 | 27* | -7 | 0 | 0 | -5
FC(F)(F)c1cnc(N2CCCN(C(=S)Nc3ccccc3)CC2)c(Cl)c1 | 21 | 5 | 11 | 17* | -1 | -12
CCCSc1ccc([C@H]2N[C@@](C)(C(=O)OC)[C@H]3C(=O)N(C)C(=O)[C@@H]23)cc1 | -12 | -14 | 9 | 1 | -3 | 4
O=C(N/N=C/c1cccc2ccccc12)c1cccnc1 | -13 | -4 | 15 | 2 | -2 | 10

Screens deposited in PubChem by The Scripps Research Institute Molecular Screening Center.
